Bioassay records: PubChem BioAssay, The Scripps Research Institute Molecular Screening Center
A selection: hits, their analogues and other compounds. The true share with any hit is near 3.5%.
FBW7 act: activators of human E3 ligase FBW7; Q969H0; AlphaScreen FBW7–phospho-cyclin E peptide binding, activator screen; normalized activity (activation), % at 26.1 µM; actives 0.13% (n = 650,000); AID 1259310; in the data active = normalized activity above about 1.9%;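 also: purified mutant Fbw7 with reduced substrate affinity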
MITF inh: human MITF inhibition, primary screen; O75030; AlphaScreen MITF homodimerization, bead proximity signal; inhibition, % at 2.6 µM; actives 0.91% (n = 650,000); in the data active = inhibition above about 50%
GPR151 activ: activators of human GPR151 | Q8TDV0 | PathHunter beta-arrestin GPR151 cells, luminescence | activation, % at 11.2 µM | actives 1% (n = 650,000); in the data active = activation above about 4.9%
Target sequence (Q8TDV0 whole entry, looked up): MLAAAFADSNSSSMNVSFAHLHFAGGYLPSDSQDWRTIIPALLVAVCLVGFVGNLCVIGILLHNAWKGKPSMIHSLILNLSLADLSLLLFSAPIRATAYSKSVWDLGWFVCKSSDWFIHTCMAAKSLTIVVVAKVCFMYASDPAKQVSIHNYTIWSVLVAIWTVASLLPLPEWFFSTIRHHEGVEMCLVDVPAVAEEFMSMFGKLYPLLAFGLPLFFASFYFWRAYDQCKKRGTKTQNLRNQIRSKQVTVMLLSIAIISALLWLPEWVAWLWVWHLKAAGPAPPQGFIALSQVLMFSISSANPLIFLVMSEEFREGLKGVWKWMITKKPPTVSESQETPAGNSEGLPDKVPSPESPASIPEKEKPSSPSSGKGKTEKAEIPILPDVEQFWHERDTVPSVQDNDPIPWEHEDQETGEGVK
TEAD-YAP inh: TEAD-YAP interaction inhibition; HEK-TIYL cells, TEAD-Gal4/YAP UAS-luciferase luminescence; actives 1.4% (n = 640,000); inhibition, % at 9.12 µM; in the data active = inhibition above about 32%
Each line names hits and unclear results; the compound was inactive in the other large screens.

CC(=O)c1ccccc1OCCCN1CCOCC1	none
Cc1cc(C)nc(/N=C(\N)Nc2cccc(OCc3ccccc3)c2)n1	TEAD-YAP inh 50
CC(=O)N(c1ccc(C)cc1Br)S(=O)(=O)c1ccc2ccccc2c1	none
CCNC(=O)/C(C#N)=C/c1c(Oc2ccc(F)cc2)nc2c(C)cccn2c1=O	none
CCCc1nc2ccccc2n1C(=O)CCC(=O)O	none
Cc1ccc(N2CC(=O)Nc3c(sc4nc(C)cc(C)c34)C2=O)cc1	none
Cc1cnc(N2CCCC2CO)nc1NCc1ccccc1 (centres undefined)	TEAD-YAP inh 49.9
Fc1cc(-c2ccnc(Nc3ccc(-c4ncn[nH]4)cc3)n2)cc(N2CCOCC2)c1	TEAD-YAP inh 73.6
CCCCOc1ccc(/C=c2\sc3nc(-c4ccc(Cl)cc4)nn3c2=O)cc1	none
COc1ccc(Nc2c3c4c(cccc4[nH]c2=O)C(=O)c2ccccc2-3)cc1	TEAD-YAP inh 55
O=C1NC(=Nc2ccccc2)S/C1=C/c1ccc(O)c(O)c1	TEAD-YAP inh 47
CCOC(=O)CC1COCCN1Cc1cn[nH]c1-c1ccc2cc(OC)ccc2c1 (centres undefined)	TEAD-YAP inh 46.0
COC(=O)c1ccc(N2CCCCC2)c2c1C(=O)c1ccccc1C2=O	MITF inh 54.8
Cc1ccc(-n2[nH]c(C)c(/C=N/NC(=O)c3cccc(Br)c3)c2=O)cc1	none
CCOC(=O)c1cnc(OC)[nH]c1=O	none
C/C(=N\N=C1/NC(=O)C(CC(=O)O)S1)c1ccc2ccccc2c1O (centres undefined)	MITF inh 83
COc1ccc(C2=CC(c3cc(OC)ccc3OC)n3ncnc3N2)cc1 (centres undefined)	TEAD-YAP inh 49.8
COc1ccc(-c2cnc(N3CCC4(CC3)OCCO4)nc2)cc1	none
Cc1nc2c(-c3ccccc3)cnn2c(N)c1-c1ccccc1	TEAD-YAP inh 90
CS(=O)(=O)Cc1cccc(-c2ccnc(Nc3ccc(-n4ccnn4)cc3)n2)c1	TEAD-YAP inh 41
NC(C(=O)O)C(O)c1ccccc1 (centres undefined)	none
COc1ccc(N2CC(C(=O)N/N=C/c3ccc(F)cc3)CC2=O)cc1 (centres undefined)	none
CC(C)(Oc1ccc(Cl)cc1)C(=O)Nc1ncc([N+](=O)[O-])s1	TEAD-YAP inh 35.8
CCCNC(=O)c1cc(-c2cccc(O)c2)on1	TEAD-YAP inh 53
CCn1cc(CN2CCN(Cc3ccc(OC)cc3F)C(CCO)C2)cn1 (centres undefined)	none
COc1ccc(/C=C2\SC(=S)N(c3ccc(O)c(C(=O)O)c3)C2=O)cc1	none
O=C(Nc1ccc(N2CCOCC2)cc1)c1ccnc(N2CCC(N3CCOCC3)CC2)c1	none
c1ccc(CSC2=NCCS2)cc1	none
O=S(=O)(NCC1CCCO1)c1ccc(NS(=O)(=O)c2ccc(F)cc2)cc1 (centres undefined)	none
O=C(/C=C/c1ccccc1)OCC(=O)c1cccc([N+](=O)[O-])c1	none
COc1ccccc1CNS(=O)(=O)c1ccc(F)cc1	none
CCOc1ccc(-c2nc(SCc3cccnc3)c3c(=O)n(C)c(=O)n(C)c3n2)cc1	none
CCCNc1ccnc2c(-c3ccc(O)cc3)cnn12	TEAD-YAP inh 97
Oc1ccc(/C=N/Nc2ncc(-c3ccccc3)cn2)c(O)c1	TEAD-YAP inh 61.6
O=C(O)/C=C/c1cccc(-c2cnc3ccc(NC4CCOCC4)nn23)c1	none
CN(C)CCC(=O)N1c2ccccc2Sc2ccc(Cl)cc21	none
O=C(N/N=C/c1ccc(O)c2ncccc12)c1ccc(F)cc1	MITF inh 113
COc1ccc(CC(=O)Nc2cc(C)on2)cc1	none
Cc1cc(C)c2c(n1)sc1c(=O)[nH]cnc12	none
CCOC(=O)c1ccccc1NC(=O)CN(c1ccccc1OCC)S(C)(=O)=O	none
CCN(CC)C(=O)C1CCCN(Cc2cccc(OC)c2OC)C1 (centres undefined)	none
COc1ccc(Cl)cc1-n1c(SCc2cc(=O)n3ccccc3n2)nc2[nH]ncc2c1=O	TEAD-YAP inh 60
COc1ccc(Nc2cc(C)c3c(O)cccc3n2)cc1	TEAD-YAP inh 38
Fc1ccc(C2=CC(c3ccc(Cl)cc3)n3nnnc3N2)cc1 (centres undefined)	none
O=C(Cn1nnc(-c2ccccc2NC(=O)c2ccc(F)cc2)n1)NCc1cccs1	FBW7 act 2.5
CC(=O)Oc1ccc2cc(-c3ccc4c(c3)OCCO4)c(=O)oc2c1	TEAD-YAP inh 63
CCOc1ccc(C2Nc3ccccc3C(=O)N2c2ccc3ccccc3c2)cc1 (centres undefined)	TEAD-YAP inh 73.6
COc1cc(OC)cc(-c2cc3nc(C)c(CCC(=O)NCc4ccccc4)c(C)n3n2)c1	TEAD-YAP inh 39
Cn1c(SCC(=O)O)nnc1-c1ccccc1O	TEAD-YAP inh 44.2
CCN(CC)C(=O)C1c2cc(OC)c(OC)cc2C(=O)N2CCc3ccccc3C12 (centres undefined)	none
CCN(CC)C(=O)C1CCCN(c2nc(N)c3ncn(-c4ccccc4)c3n2)C1 (centres undefined)	TEAD-YAP inh 46
CC(C)Oc1ccccc1/C=C(\C#N)C(=O)NCCc1ccccc1	TEAD-YAP inh 50
Cc1nn2c(=O)/c(=C\c3ccccn3)sc2nc1=O	MITF inh 70.1
CC(C)(C)c1ccc(C(=O)Nc2sc3c(c2C(=O)O)CCC3)cc1	TEAD-YAP inh 89.0
CC1Cc2cc(-c3csc(NC(=O)Cc4cccs4)n3)ccc2N1S(C)(=O)=O (centres undefined)	TEAD-YAP inh 57.1
N#C/C(=C\c1ccc(O)c(O)c1)C(=O)c1ccc(O)c(O)c1	MITF inh 86
COc1cc(-c2ccc(NC(=O)C3CCCO3)c(OC)c2)ccc1NC(=O)C1CCCO1 (centres undefined)	none
COC(=O)c1c(NC(=O)c2ccc(Cl)cc2Cl)sc2c1CCC2	none
O=C(COc1ccccc1)NC(c1ccco1)c1cc(Cl)c2cccnc2c1O (centres undefined)	TEAD-YAP inh 85.3
CC(C)(C)c1nc2scc(-c3ccc(Br)cc3)c2c(=O)o1	TEAD-YAP inh 34
CCCOC(=O)c1cccc(NC(=O)COc2ccc(C)cc2Br)c1	TEAD-YAP inh 92
COc1cc(/C=C(\NC(=O)c2ccccc2)C(=O)Nc2ccc(Cl)c([N+](=O)[O-])c2)cc(OC)c1OC	none
COc1ccc(CNCc2ccco2)cc1OCc1ccccc1	none
COc1cccc(-c2ccc(N3CCN(C)CC3)nc2)c1	none
COC(=O)C1=CN(C)C=C(C(=O)OC)C1c1cccc(OCc2ccccc2)c1	none
CCOc1ccc(Nc2cc(C)nc3ccc(OC)cc23)cc1	none
c1ccc(-c2nc(NC3CCCCC3)cc(-c3ccncc3)n2)nc1	TEAD-YAP inh 36
O=C(c1cc2n(n1)C(C(F)(F)F)CC(c1ccc(Cl)cc1)N2)N1CCN(c2cccc(Cl)c2)CC1 (centres undefined)	none
Cc1nn(-c2ccc(F)cc2)c2sc(C(=O)NCc3ccc(S(N)(=O)=O)cc3)cc12	TEAD-YAP inh 40
CCOc1ccccc1/C=C1/C(=O)NC(=S)N(c2ccccc2)C1=O	none
Oc1ccc(CCNc2nc(NC3CCC(O)CC3)nc3c2ncn3-c2ccsc2)cc1 (centres undefined)	TEAD-YAP inh 47.8
COc1ccc(C2/C(=C(/O)c3ccc(Cl)cc3)C(=O)C(=O)N2CC(C)C)cc1 (centres undefined)	none
